Our source for the Inhibition values is ChEMBL document CHEMBL1157539, “Thousands of chemical starting points for antimalarial lead identification” (Nature, 2010).

By Inhibition is commonly meant the relative decrease from the control value, in per cent. A lower Inhibition goes with little suppression.

Values joined by “and” are separate entries in the source; they are usually repeats but may differ in a detail not shown here. Equal entries are not always repeated.

In this assay the test system is HepG2. Description: GSK_TCMDC: Percent inhibition of human HepG2 cell line. Test compounds present at 10uM. The class given is functional.
As to `COCCNCc1ccc(-c2ccc(CN(C(=O)NC3CCCCC3)C3CCN(Cc4ccccc4)CC3)cc2)cc1.O=C(O)C(F)(F)F`, the Inhibition is recorded as 29%. The figure for `CC[C@H]1CN2CC[C@@H]1C[C@H]2[C@H](O)c1cc(N2CCC(O)CC2)nc2ccc(OC)cc12` is 15%; for `CC(C)CNCc1cccc(-c2cccc(CN(C(=O)c3cccs3)C3CCN(Cc4ccccc4)CC3)c2)c1.O=C(O)C(F)(F)F` it is 14%; for `CNCC(O)c1cc(Cl)c(Cl)cc1C.Cl` (stereo not drawn) it is 0%. The figure for `O=C(Nc1ccccc1Cl)NC1CCC(CN2CCC(c3c[nH]c4ccccc34)CC2)CC1` (stereo not drawn) is 32% and 37%; for `CC1(CCCCN2CC=C(c3c[nH]c4ccccc34)CC2)C(=O)Nc2ccccc21` (stereo not drawn) it is 3%.

`CC(=O)Nc1ccc(CN2CCC(N(C)c3cc(NC(=O)c4cccc(F)c4)ccn3)CC2)cc1.O=C(O)C(F)(F)F` registered an Inhibition of 4%.

In the case of `O=C(COc1ccc(Cl)cc1)N1CCC(CN2CCC(c3c[nH]c4ccccc34)CC2)CC1`, the Inhibition turned out to be 48%. Take `CCCCCc1cc(O)c2c(c1)OC(C)(C)CC2C1=CCN(Cc2ccccc2)CC1` (stereo not drawn): the Inhibition is 15%.

For the compound `CCOC(=O)c1c(CN2CCN(C)CC2)n(Cc2ccccc2)c2cc(Br)c(O)cc12`, the Inhibition is recorded as 11%. On to `O=C(/C=C/c1cccc2ccccc12)NC1CCC(CN2CCC(c3c[nH]c4ccccc34)CC2)CC1` (stereo not drawn), for which the Inhibition was 45% and 53%. With `COc1cccc(C2(C)CCN(CCCCNC(=O)c3ccc(NC(=O)c4ccc(Cl)cc4)cc3)CC2)c1.Cl`, the Inhibition was 19%. The figure for `Cc1cc(N)nc2ccc(CNCCc3ccccc3Br)cc12.Cl` is 28%. The figure for `COc1cc(/C=C/C(=O)NC2CCC(CN3CCC(c4c[nH]c5ccccc45)CC3)CC2)ccc1O` (stereo not drawn) is 11% and 19%; for `Br.COC(=O)C(C)(C)c1ccc(CC(C)NCC(O)c2cccc(C(F)(F)F)c2)cc1` (stereo not drawn) it is 6%. The figure for `N#Cc1ccc(N(CC(=O)NCCc2ccccc2)CC2CC2)c2ccccc12.O=C(O)C(F)(F)F` is 0%. In turn, `Cc1[nH]c2ccc(NS(C)(=O)=O)cc2c1C1CCN(CC2CCN(C(=O)/C=C/c3ccc(Cl)c(Cl)c3)CC2)CC1` yielded an Inhibition of 15%. The figure for `CC(=O)C1(c2ccccc2)CCN(CCC2(c3ccc(Cl)c(Cl)c3)CN(C(=O)C3CCCC3)CCO2)CC1` (stereo not drawn) is 11%; for `CC(=O)Nc1ccc(CN2CCC(N(C)c3ccc(NC(=O)c4cccc(C)c4)cc3)CC2)cc1.O=C(O)C(F)(F)F` it is 0%. The figure for `O=C(/C=C/c1ccc(Cl)c(Cl)c1)NCc1ccc(CN2CCC(c3c[nH]c4ccccc34)CC2)cc1` is 59%; for `O=C1NCN(c2ccc(O)cc2)C12CCN(CCCC(c1ccc(F)cc1)c1ccc(F)cc1)CC2` it is 20%. For the compound `Fc1ccc(N(c2nc(-c3cc(F)cc(C(F)(F)F)c3)cs2)C2CCNCC2)cc1.O=C(O)C(F)(F)F`, the Inhibition amounted to 35%. The figure for `O=C(NC1CCC(N2CCC3(CC2)C(=O)NCN3c2ccccc2)CC1)c1cc2ccccc2[nH]1` (stereo not drawn) is 0%; for `CC(C)/C(=C(/F)CN1C(=O)C(NC(=O)c2cc3ccccc3[nH]2)C(=O)N(c2ccccc2)c2ccccc21)c1ccccc1` (stereo not drawn) it is 7%. The compound `O=S(=O)(NC1CCC(CN2CCC(c3c[nH]c4ccccc34)CC2)CC1)c1ccc(Cl)c(Cl)c1` (stereo not drawn) came in with an Inhibition of 36%. As for `CCCCCCCn1c(=O)c(C(=O)Nc2c(C)cccc2C)c(O)c2ccccc21`, the Inhibition came out at 6%.

As to `Cc1cc(N(C)C2CCN(C)CC2)nc(Nc2ccc(Cl)cc2)n1`, the Inhibition turned out to be 15%. The figure for `COc1cc(C=CC(=O)N2CCC(CN3CCC(c4c[nH]c5ccccc45)CC3)CC2)ccc1O` is 11%; for `COc1ccc(CC(C)NCC(O)c2cccc(Br)c2)cc1` (stereo not drawn) it is 10%; for `CC[C@H]1CN2CC[C@H]1C[C@H]2[C@H](O)c1cc(-c2ccc3ccccc3c2)nc2ccc(OC)cc12.Cl` it is 49%.

On to `O=C(/C=C/c1ccc(Cl)c(Cl)c1)Nc1cccc(CN2CCC(c3c[nH]c4ccc(O)cc34)CC2)c1`, for which the Inhibition is listed as 11%. The figure for `CN1C(=O)[C@H](NC(=O)[C@@H](Cc2ccccc2)NC(=S)Nc2ccccc2)N=C(c2ccccc2)c2ccccc21` is 0%; for `CCCCc1ccc2[nH]cc(C3=CCN(C)CC3)c2c1Br` it is 37%. The figure for `Br.CC[C@H]1CN2CC[C@H]1C[C@H]2[C@H](O)c1ccnc2ccc(C#N)cc12` is 0%; for `CCC1(C)CC(CCNCc2ccccc2O)(c2ccc(F)cc2)CCO1` (stereo not drawn) it is 20%. Compound `COc1ccccc1CNCC(O)c1cc(C(F)(F)F)ccc1C(F)(F)F` (stereo not drawn) came in with an Inhibition of 10%.

On to `CC[C@H]1CN2CC[C@@H]1C[C@H]2[C@H](O)c1cc(-c2cccnc2)nc2ccc(OC)cc12.Cl`, for which the Inhibition was determined as 20%.

Turning to `Oc1ccc(CN2CCN(CCOC(c3ccc(F)cc3)c3ccc(F)cc3)CC2)cc1Cl`, the Inhibition amounted to 19%.
